Test results reported in PubChem BioAssay (EPA / NIEHS).
Records with an inconclusive call do not appear. Calls of active or inactive are those of the source. Rule for the calls, unless noted: active = hit-call score of the fitted dose curve at least 0.9, where 1 is the maximum; inactive = score below 0.9.

Columns and labels:
[1] = APR_HepG2_CellCycleArrest_1hr: Apredica 1-hour HepG2 Assay for Cell Cycle Arrest (AID 2282666); conditions: high-content imaging, actives raise or lower the signal
Summary of the method: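 Cell cycle arrest scored from nuclear DNA content (Hoechst 33342) using high-content imaging of fixed HepG2 cells after 1 h treatment across 0.39–200 uM, in duplicate. Gain or loss fitted relative to 0.5% DMSO.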

[2] = APR_HepG2_MitoticArrest_1hr: Apredica 1-hour HepG2 Assay for Mitotic Arrest (AID 2282672); conditions: high-content imaging, actives raise or lower the signal
Summary of the method: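 Ten-point concentration series (0.39 to 200 uM, duplicates, 0.5% v/v DMSO) applied to human HepG2 liver cells for 1 hr. High-content imaging of phospho-histone H3 and Hoechst-stained nuclei after fixation and permeabilization; DMSO-normalised bidirectional fit.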

[3] = APR_HepG2_P-H2AX_1hr: Apredica 1-hour HepG2 Assay for H2AX Phosphorylation (AID 2282673); conditions: high-content imaging, actives raise or lower the signal
Summary of the method: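 Phospho-H2A.x immunofluorescence (1:200, FITC secondary) plus Hoechst nuclear stain, quantified by high-content imaging in HepG2 after 1 hr compound exposure. Ten concentrations, 0.39 to 200 uM, in duplicate with 0.5% DMSO; fit both directions against DMSO.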

[4] = APR_HepG2_MitoMass_1hr: Apredica 1-hour HepG2 Assay for Mitochondrial Mass (AID 2282674); conditions: high-content imaging, actives raise or lower the signal
Summary of the method: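 Mitochondrial mass is taken from MitoTracker Red CMXRos (250 nM, 30 min, pre-fixation) fluorescence imaged at 20x in HepG2 cells. Exposure lasted 1 hr across ten concentrations, 0.39 to 200 uM, 0.5% DMSO; DMSO baseline, bidirectional fitting.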

[5] = APR_HepG2_MitoMembPot_1hr: Apredica 1-hour HepG2 Assay for Mitochondrial Membrane Potential (AID 2282675); conditions: imaging, actives raise or lower the signal
Summary of the method: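 Mitochondrial membrane potential read as MitoTracker Red CMXRos intensity by automated imaging of fixed HepG2 cells. Dye at 250 nM for 30 min pre-fixation; compounds 0.39 to 200 uM for 1 hour, duplicate wells, 0.5% DMSO.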

[6] = ACEA_ER_80hr: ACEA Biosciences xCELLigence Real-Time Cell Analysis on Estrogen Receptor Agonism for Proliferation (AID 2282667; active = hit-call score of the fitted dose curve at least 0.9, where 1 is the maximum); conditions: T47D proliferation, impedance (xCELLigence), 80 h
Summary of the method: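 Impedance readout (RT-CES) of T47D proliferation at 80 h post-dose; gain of signal vs DMSO baseline. Compounds: 8 conc, 1:4 serial, top 100 uM final, ≤0.5% DMSO; biological duplicate.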

[7] = APR_HepG2_CellLoss_1hr: Apredica 1-hour HepG2 Assay for Cell Loss (AID 2282668); conditions: high-content imaging;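 note: curves fitted both ways against DMSO so gain or loss of cells counts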
Summary of the method: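 Cell number comes from high-content imaging of Hoechst-labelled nuclei in fixed HepG2 cells. Cells were exposed for 1 h to ten concentrations from 0.39 to 200 uM in 0.5% DMSO. Gain or loss was fitted against DMSO controls.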

[8] = APR_HepG2_NuclearSize_1hr: Apredica 1-hour HepG2 Assay for Nuclear Size (AID 2282670); conditions: high-content imaging, actives raise or lower the signal
Summary of the method: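 Nuclear size measured by high-content imaging of Hoechst 33342 nuclear stain after formaldehyde fixation; human HepG2 line exposed 1 hr to compounds at 0.39–200 uM in 0.5% DMSO, with bidirectional curve fitting relative to DMSO.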

[9] = APR_HepG2_MicrotubuleCSK_1hr: Apredica 1-hour HepG2 Assay for Microtubule CSK Stabilty (AID 2282669); conditions: HepG2 microtubule cytoskeleton imaging, actives raise or lower the signal
Summary of the method: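 Alpha-tubulin immunofluorescence, imaged by automated high-content microscopy with Hoechst nuclear segmentation, measured cytoskeletal change after 1 h dosing of HepG2 at 0.39–200 uM in 0.5% DMSO. Activity fitted in both directions relative to DMSO.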

Measured: outcome

O=S(=O)(O)C(F)(F)C(F)(F)C(F)(F)C(F)(F)C(F)(F)C(F)(F)C(F)(F)C(F)(F)F
inactive: [1] | [2] | [3] | [4] | [5]

Cc1[nH]c(=O)n(C(C)(C)C)c(=O)c1Cl
inactive: [6] | [2] | [3] | [5]

CCCN(CCOc1c(Cl)cc(Cl)cc1Cl)C(=O)n1ccnc1
inactive: [1] | [2] | [3] | [5]

COC(=O)c1ccccc1S(=O)(=O)NC(=O)Nc1nc(C)nc(OC)n1
inactive: [1] | [7] | [2] | [3] | [5]

CNC(=O)Oc1ccccc1OC(C)C
inactive: [7] | [8] | [2] | [3] | [5]

O=C(O)C(F)(F)C(F)(F)C(F)(F)C(F)(F)C(F)(F)C(F)(F)C(F)(F)F
inactive: [1] | [9] | [2] | [3] | [5]

COP(=S)(OC)Oc1ccc([N+](=O)[O-])cc1
inactive: [1] | [8] | [2] | [3] | [5]

CC(C)(C)C(O)C(Oc1ccc(Cl)cc1)n1cncn1 (stereo unspecified)
inactive: [1] | [8] | [2] | [3] | [5]

CCC(C)Nc1c([N+](=O)[O-])cc(C(C)(C)C)cc1[N+](=O)[O-] (stereo unspecified)
inactive: [1] | [6] | [8] | [2] | [3] | [5]

C#CCN1C(=O)COc2cc(F)c(N3C(=O)C4=C(CCCC4)C3=O)cc21
inactive: [6] | [9] | [2] | [3] | [4] | [5]

COC(=O)c1ccccc1CS(=O)(=O)NC(=O)Nc1nc(OC)cc(OC)n1
inactive: [1] | [7] | [9] | [2] | [3] | [5]

CC1(C)C(C=C(Cl)Cl)C1C(=O)OC(C#N)c1ccc(F)c(Oc2ccccc2)c1 (stereo unspecified)
inactive: [1] | [9] | [2] | [3] | [4] | [5]

CCC(C)(NC(=O)c1cc(Cl)c(C)c(Cl)c1)C(=O)CCl (stereo unspecified)
inactive: [7] | [2] | [3] | [5]

CNC(=O)/C=C(\C)OP(=O)(OC)OC
inactive: [6] | [7] | [2] | [3] | [5]

COP(=O)(OC)OC=C(Cl)Cl
inactive: [6] | [7] | [2] | [3] | [5]

O=[N+]([O-])/N=C1\NCCN1Cc1ccc(Cl)nc1
inactive: [6] | [7] | [2] | [3] | [5]

CNC(=O)CSP(=S)(OC)OC
inactive: [1] | [6] | [9] | [2] | [3] | [4] | [5]

CCOC1Oc2ccc(OS(C)(=O)=O)cc2C1(C)C (stereo unspecified)
inactive: [6] | [7] | [2] | [3] | [5]

CC(C)(C)C(O)/C(=C\c1ccc(Cl)cc1Cl)n1cncn1 (stereo unspecified)
inactive: [1] | [8] | [2] | [3] | [5]

O=C(NC(=O)c1c(F)cccc1F)Nc1ccc(OC(F)(F)C(F)OC(F)(F)F)c(Cl)c1 (stereo unspecified)
inactive: [6] | [2] | [3] | [4] | [5]

N#CN
inactive: [6] | [2] | [3] | [5]

CCOc1nc(NC)nc(NC(=O)NS(=O)(=O)c2ccccc2C(=O)OC)n1
inactive: [1] | [9] | [2] | [3] | [5]

Clc1ccccc1-c1nnc(-c2ccccc2Cl)nn1
inactive: [6] | [2] | [3] | [5]
